Measured values published in the supplement of paper PMC11732987, “Enantioselective OTUD7B fragment discovery through chemoproteomics screening and high-throughput optimisation” (Communications Chemistry, 2025).

Key:
Assay in all cases: log2 ratio of Biotin-Ahx-Ub-VS probe labelling (fragment/DMSO); higher = less target engagement (more negative = stronger competition), active = hit call of the paper (q ≤ 0.05, log2 ratio ≤ -1)
Settings in all cases: compound concentration: 200 uM; treatment time: 3 h
[1] = biological target: T1, USP42 (UniProt Q9H9J4)
T1 sequence (whole entry): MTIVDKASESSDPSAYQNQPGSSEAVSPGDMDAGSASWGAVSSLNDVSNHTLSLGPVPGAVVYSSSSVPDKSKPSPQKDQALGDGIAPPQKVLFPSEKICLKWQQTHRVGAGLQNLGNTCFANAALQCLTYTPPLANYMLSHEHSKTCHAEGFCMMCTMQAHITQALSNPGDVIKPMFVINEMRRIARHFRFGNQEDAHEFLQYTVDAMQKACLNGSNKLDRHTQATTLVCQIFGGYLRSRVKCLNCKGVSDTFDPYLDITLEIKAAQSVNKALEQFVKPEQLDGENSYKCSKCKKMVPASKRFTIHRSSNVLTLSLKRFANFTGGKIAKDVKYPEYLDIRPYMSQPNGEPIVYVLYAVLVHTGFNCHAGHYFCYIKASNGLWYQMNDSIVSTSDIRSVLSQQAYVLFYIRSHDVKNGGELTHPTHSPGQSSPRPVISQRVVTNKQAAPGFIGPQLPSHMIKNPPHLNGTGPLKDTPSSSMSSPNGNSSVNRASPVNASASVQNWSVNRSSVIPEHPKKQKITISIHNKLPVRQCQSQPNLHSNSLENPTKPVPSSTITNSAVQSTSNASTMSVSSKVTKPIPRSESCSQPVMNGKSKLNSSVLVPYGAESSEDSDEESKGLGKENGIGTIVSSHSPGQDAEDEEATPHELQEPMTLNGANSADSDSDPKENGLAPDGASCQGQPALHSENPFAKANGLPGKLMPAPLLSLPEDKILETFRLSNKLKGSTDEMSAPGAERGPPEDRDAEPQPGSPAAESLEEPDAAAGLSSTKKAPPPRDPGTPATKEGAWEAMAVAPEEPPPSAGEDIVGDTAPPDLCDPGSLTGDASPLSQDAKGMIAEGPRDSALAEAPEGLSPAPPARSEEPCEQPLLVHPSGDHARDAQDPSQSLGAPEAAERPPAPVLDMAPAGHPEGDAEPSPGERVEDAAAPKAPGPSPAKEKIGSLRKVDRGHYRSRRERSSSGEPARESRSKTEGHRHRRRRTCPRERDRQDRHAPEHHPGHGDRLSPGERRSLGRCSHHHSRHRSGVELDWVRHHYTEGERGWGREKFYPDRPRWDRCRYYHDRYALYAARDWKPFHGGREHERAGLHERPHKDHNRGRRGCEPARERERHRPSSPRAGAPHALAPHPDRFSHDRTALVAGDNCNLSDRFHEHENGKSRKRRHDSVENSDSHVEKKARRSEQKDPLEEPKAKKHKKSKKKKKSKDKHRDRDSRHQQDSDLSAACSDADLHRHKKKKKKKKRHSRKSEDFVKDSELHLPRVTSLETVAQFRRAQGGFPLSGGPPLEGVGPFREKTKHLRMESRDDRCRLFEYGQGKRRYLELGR
Method in brief: (§1)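 HEK293T lysate (495 µg per sample, in Tris/CHAPS/IGEPAL buffer with protease inhibitors) was treated in triplicate with fragment at 200 µM or with DMSO for 3 h. It was then treated with Biotin-Ahx-Ub-VS (0.5 µM final) for 1 h. Labelled DUBs were NeutrAvidin-enriched, digested with LysC and trypsin, and run by diaPASEF LC-MS/MS. Spectronaut label-free quantities were global-median-normalised. Values are average log2 ratios fragment/DMSO by unpaired t-test, using proteins with ≥2 unique peptides.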

[2] = biological target: USP46 (UniProt P62068)
Method in brief: as §1

[3] = biological target: T2, USP47 (UniProt Q96K76)
T2 sequence (whole entry): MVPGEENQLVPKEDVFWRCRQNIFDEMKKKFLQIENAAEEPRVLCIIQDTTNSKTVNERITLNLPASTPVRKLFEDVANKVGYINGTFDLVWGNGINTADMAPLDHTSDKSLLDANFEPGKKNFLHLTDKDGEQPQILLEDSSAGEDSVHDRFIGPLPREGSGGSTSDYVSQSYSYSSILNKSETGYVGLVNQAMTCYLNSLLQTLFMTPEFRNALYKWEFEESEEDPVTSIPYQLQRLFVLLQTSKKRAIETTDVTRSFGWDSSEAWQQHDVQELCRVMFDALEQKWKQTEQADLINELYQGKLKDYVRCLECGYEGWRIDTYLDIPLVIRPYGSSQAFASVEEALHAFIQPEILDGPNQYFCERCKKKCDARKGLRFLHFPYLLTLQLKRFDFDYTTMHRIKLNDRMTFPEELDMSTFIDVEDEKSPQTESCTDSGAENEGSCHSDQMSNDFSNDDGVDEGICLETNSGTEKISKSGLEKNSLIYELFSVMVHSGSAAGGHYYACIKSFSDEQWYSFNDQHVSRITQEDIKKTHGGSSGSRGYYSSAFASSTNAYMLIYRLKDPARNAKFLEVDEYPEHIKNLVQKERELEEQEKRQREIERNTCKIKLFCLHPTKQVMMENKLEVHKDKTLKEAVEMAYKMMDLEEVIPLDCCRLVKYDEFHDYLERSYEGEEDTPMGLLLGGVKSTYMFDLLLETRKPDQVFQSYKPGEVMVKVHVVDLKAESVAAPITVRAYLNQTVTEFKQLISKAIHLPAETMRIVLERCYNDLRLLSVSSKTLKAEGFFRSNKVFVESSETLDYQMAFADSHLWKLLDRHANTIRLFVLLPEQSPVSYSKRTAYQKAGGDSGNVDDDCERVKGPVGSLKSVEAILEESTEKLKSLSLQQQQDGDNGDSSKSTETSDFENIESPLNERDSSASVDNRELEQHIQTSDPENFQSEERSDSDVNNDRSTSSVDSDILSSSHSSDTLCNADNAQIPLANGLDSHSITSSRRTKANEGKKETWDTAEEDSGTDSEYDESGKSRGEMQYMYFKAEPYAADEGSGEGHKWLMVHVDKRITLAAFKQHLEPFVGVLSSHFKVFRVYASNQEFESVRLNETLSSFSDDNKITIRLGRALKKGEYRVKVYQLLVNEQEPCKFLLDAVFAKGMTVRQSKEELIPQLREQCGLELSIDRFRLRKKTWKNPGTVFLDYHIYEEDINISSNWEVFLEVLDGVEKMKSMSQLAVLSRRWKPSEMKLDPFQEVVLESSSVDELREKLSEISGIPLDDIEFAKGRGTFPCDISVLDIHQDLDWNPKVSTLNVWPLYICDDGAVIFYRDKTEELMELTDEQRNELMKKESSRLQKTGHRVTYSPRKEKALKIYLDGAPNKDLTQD
Method in brief: as §1

[4] = biological target: T3, USP48 (UniProt Q86UV5)
T3 sequence (whole entry): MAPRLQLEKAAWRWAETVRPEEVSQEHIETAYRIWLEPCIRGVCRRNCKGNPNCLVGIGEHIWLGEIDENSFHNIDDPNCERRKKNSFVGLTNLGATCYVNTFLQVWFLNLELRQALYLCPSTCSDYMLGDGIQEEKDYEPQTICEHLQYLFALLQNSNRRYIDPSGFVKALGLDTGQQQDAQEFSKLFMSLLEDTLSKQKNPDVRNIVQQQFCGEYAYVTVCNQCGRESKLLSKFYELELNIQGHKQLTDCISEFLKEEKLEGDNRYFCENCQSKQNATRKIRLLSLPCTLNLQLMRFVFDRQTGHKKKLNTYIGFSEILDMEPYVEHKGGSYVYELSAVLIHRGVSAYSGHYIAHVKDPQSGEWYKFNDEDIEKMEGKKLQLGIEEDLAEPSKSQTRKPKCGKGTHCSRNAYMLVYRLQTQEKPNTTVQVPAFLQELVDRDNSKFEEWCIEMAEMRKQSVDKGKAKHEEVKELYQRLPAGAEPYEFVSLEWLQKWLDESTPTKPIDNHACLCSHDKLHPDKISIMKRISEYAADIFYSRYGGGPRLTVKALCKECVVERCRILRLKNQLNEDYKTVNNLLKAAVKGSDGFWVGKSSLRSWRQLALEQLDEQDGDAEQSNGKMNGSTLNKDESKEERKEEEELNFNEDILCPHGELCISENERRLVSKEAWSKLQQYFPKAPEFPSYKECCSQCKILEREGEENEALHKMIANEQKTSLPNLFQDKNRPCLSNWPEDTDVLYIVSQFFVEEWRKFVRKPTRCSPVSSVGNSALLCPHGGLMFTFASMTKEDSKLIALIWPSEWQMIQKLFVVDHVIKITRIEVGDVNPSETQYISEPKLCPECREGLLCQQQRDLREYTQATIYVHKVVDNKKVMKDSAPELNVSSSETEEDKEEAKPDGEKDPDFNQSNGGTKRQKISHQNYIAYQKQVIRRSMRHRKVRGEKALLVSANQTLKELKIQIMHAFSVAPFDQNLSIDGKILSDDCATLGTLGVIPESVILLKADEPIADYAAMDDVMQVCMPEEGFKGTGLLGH
Method in brief: as §1

[5] = biological target: T4, USP5 (UniProt P45974)
T4 sequence (whole entry): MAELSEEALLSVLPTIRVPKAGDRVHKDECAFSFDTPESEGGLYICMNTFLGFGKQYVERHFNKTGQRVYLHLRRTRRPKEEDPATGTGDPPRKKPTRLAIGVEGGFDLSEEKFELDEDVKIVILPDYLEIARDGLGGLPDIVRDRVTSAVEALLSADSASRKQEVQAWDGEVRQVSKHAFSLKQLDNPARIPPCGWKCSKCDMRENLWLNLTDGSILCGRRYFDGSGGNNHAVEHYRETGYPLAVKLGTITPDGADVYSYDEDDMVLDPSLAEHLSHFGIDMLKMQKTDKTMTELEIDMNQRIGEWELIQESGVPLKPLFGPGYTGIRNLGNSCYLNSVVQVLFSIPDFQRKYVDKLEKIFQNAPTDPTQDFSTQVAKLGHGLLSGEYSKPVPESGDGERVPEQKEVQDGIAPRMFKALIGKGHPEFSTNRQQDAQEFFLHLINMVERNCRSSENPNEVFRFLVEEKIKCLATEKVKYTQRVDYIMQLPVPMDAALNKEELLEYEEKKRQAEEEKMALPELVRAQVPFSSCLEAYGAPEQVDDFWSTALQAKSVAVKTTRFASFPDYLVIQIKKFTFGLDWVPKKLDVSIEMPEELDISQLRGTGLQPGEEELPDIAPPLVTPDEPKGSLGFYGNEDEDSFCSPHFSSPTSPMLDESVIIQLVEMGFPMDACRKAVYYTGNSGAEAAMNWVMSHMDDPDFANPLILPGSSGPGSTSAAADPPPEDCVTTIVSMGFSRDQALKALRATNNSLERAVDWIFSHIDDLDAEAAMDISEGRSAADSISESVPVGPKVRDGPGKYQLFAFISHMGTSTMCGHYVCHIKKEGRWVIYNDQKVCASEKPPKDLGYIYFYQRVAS
Method in brief: as §1

[6] = biological target: USP54 (UniProt Q70EL1)
Method in brief: as §1

[7] = biological target: USP7 (UniProt Q93009)
Method in brief: as §1

[8] = biological target: T5, USP8 (UniProt P40818)
T5 sequence (whole entry): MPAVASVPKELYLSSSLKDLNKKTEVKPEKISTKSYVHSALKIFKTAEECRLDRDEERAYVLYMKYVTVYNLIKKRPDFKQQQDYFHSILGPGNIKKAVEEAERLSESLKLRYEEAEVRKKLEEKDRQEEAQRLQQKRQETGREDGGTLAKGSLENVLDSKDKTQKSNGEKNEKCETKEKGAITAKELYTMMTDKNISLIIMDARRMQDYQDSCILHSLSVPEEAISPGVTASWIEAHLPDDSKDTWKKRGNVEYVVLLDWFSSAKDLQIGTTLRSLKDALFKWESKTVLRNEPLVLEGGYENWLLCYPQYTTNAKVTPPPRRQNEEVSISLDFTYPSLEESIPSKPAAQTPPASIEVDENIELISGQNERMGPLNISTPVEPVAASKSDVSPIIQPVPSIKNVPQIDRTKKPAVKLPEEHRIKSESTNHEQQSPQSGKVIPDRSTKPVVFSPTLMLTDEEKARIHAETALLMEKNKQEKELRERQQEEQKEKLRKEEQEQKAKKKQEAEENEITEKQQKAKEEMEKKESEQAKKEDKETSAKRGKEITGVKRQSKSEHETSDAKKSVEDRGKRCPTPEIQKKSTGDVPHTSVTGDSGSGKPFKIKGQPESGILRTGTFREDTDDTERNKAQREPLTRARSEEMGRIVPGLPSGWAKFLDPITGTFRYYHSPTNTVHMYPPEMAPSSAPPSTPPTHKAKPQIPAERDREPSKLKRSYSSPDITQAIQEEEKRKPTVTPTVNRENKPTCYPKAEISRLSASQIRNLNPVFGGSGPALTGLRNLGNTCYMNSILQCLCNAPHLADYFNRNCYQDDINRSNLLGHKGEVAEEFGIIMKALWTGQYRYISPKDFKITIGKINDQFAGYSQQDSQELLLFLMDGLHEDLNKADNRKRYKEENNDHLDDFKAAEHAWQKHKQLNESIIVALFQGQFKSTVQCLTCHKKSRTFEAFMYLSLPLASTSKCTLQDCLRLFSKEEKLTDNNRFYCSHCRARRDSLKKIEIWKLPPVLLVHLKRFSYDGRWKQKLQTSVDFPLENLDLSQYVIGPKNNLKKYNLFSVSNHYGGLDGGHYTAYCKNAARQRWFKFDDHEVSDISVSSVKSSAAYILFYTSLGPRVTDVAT
Method in brief: as §1

[9] = biological target: USP9X (UniProt Q93008)
Method in brief: as §1

[10] = biological target: UniProt O00487
Method in brief: as §1

Measured: log2 ratio of Biotin-Ahx-Ub-VS probe labelling

Chain of USP7 (Q93009 whole entry, looked up): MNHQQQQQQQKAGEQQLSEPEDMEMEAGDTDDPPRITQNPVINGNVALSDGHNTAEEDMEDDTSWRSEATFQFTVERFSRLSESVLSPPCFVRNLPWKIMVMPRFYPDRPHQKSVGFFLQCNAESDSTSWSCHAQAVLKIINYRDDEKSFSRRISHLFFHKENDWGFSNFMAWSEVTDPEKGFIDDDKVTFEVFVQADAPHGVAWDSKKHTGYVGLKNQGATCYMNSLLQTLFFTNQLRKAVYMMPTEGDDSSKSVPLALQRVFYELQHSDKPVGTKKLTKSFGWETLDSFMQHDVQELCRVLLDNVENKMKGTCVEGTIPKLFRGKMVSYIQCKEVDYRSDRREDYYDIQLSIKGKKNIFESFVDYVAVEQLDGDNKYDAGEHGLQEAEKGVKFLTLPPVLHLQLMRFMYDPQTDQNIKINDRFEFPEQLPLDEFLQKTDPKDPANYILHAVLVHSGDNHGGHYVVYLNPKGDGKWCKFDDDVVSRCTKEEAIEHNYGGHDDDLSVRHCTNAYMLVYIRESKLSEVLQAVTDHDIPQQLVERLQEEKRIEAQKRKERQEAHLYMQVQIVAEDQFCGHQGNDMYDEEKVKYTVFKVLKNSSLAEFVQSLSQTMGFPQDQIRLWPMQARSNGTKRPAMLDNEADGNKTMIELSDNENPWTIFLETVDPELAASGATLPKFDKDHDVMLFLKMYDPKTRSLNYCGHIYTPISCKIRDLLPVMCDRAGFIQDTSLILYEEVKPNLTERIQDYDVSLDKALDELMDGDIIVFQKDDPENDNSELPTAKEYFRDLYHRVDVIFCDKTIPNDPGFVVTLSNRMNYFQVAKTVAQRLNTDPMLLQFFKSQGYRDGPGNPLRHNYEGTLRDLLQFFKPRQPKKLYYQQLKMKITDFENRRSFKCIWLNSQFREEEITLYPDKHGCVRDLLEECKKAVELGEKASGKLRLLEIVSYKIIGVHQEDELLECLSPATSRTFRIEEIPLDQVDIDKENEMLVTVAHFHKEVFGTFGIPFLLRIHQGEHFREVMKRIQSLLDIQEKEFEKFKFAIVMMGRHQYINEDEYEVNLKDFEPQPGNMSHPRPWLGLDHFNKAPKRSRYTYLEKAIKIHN
Chain of USP9X (Q93008 whole entry): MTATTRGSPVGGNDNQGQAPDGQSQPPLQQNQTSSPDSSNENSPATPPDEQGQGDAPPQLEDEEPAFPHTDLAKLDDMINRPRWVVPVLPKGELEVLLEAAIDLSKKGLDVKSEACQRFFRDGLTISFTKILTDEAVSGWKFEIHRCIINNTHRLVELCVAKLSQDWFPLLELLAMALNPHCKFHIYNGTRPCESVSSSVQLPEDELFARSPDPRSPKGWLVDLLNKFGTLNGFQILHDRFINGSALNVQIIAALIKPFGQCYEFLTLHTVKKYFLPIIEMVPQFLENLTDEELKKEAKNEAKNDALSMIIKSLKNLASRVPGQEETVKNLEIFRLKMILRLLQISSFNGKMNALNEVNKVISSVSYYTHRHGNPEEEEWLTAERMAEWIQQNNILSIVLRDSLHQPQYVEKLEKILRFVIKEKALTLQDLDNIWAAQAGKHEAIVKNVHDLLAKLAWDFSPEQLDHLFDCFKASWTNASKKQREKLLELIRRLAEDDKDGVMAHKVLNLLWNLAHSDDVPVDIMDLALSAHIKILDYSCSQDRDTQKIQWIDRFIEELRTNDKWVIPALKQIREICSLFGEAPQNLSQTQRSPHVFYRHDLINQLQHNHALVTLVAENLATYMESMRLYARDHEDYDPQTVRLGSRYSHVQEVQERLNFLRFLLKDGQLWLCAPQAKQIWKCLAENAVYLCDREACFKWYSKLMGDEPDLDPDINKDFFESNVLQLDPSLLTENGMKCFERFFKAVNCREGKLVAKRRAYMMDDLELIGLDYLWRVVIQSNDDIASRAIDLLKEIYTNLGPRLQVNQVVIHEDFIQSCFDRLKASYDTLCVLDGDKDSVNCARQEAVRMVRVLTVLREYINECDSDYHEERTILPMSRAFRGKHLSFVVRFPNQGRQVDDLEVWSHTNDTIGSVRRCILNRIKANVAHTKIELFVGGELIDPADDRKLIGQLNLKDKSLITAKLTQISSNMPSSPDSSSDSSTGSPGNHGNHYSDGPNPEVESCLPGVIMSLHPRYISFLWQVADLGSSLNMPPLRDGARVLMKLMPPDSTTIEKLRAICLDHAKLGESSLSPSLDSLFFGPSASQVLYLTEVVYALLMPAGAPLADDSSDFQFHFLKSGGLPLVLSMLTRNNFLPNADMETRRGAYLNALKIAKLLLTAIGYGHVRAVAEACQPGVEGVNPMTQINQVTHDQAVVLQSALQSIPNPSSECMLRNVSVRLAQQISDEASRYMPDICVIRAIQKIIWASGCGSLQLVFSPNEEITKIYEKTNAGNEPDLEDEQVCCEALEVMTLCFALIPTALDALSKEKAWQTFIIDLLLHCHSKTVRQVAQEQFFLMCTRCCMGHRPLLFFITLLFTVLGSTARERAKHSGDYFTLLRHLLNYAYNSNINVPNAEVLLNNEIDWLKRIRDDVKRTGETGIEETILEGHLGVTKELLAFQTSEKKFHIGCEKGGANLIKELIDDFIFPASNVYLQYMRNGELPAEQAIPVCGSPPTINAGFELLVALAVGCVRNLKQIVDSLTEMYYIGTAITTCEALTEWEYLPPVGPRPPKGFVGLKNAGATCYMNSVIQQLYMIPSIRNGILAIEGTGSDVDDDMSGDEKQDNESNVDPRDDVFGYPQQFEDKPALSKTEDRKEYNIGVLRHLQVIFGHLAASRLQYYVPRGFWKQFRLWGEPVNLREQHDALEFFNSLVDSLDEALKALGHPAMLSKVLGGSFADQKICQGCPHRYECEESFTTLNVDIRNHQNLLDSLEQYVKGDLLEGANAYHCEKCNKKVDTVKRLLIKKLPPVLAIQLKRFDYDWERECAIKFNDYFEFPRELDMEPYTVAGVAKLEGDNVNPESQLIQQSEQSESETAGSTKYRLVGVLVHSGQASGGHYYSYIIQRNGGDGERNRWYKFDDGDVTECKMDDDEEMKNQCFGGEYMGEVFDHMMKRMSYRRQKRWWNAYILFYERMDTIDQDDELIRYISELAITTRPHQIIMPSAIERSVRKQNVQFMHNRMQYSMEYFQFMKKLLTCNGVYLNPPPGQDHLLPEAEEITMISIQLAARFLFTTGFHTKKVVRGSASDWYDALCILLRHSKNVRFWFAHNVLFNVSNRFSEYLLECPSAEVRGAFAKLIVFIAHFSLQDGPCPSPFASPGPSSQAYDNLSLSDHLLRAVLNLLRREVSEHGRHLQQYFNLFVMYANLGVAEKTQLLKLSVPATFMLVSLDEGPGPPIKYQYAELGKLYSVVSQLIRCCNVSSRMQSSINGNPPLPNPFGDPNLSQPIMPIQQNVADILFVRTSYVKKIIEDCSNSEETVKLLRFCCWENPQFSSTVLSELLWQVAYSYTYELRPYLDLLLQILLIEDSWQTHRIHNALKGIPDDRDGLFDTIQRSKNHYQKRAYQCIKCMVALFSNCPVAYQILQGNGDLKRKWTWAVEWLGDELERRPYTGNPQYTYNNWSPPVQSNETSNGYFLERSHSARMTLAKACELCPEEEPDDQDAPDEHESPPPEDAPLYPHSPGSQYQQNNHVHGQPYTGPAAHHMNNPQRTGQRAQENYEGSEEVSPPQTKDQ
Chain of UniProt O00487 (O00487 whole entry): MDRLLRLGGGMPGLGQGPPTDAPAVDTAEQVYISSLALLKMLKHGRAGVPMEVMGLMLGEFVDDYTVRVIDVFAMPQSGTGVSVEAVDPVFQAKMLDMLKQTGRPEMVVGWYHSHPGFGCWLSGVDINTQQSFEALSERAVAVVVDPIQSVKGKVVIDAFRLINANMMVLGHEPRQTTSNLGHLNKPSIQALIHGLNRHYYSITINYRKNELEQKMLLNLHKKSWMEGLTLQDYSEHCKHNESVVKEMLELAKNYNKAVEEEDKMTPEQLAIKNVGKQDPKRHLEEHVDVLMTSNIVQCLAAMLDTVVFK
Chain of USP46 (P62068 whole entry): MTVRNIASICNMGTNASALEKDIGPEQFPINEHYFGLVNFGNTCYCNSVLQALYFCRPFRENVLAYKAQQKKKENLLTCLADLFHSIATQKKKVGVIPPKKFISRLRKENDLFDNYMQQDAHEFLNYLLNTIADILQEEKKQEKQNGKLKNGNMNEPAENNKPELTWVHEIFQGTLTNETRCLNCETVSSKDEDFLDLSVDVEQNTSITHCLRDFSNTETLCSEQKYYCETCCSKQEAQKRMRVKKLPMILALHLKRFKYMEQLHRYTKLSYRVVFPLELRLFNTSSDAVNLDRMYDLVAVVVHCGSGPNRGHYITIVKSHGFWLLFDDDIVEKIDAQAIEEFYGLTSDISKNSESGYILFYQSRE

O=C(O)C1Cc2ccccc2CN1C(=O)CCl (stereo not given)
inactive: [1] -0.449 | [2] -0.111 | [3] -0.301 | [4] -0.543 | [5] -0.0229 | [6] 0.788 | [7] -0.333 | [8] -0.283 | [9] -0.449 | [10] -0.262
